F-actin modifier: modifiers of F-actin cytoskeleton organization, primary screen, imaging, HUVEC, phalloidin staining, high-content imaging. HUVEC TNFa F-actin phalloidin imaging. inhibition, % at 2 µM. 91,000 compounds, 0.18% hits;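 active = inhibition above the batch mean plus 3 SD and confirmed as a hit by visual image inspection, cut at about 30% in these data, passing the limit was not always enough; inconclusive = above the inhibition threshold but rejected on visual inspection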
E-sel TNF inh: E-selectin induction blockers in HUVEC – imaging, immunofluorescence, high content, primary screen. HUVEC TNFa-induced E-selectin immunofluorescence. AID 1246, 2008. 120,000 compounds, 0.71% hits. inhibition, % at 2 µM;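 active = inhibition above the batch mean plus 3 SD, and confirmed as a hit on visual image review, cut at about 43% in these data; inconclusive = passes the inhibition cutoff but fails visual image review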;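 also: 0% = TNF-stimulated DMSO wells and 100% = unstimulated control wells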
HUVEC tox TNFa: cytotoxicity in TNFa-stimulated HUVEC, primary screen, cytotoxicity control for VCAM1 expression modulator project, imaging, Hoechst nuclei count | cell count reduction, % at 2 µM | AID 848, 2007 | HUVEC TNFalpha-stimulated, Hoechst cell count | 93,000 compounds, 0.17% hits;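 active = cell count reduction exceeding the screen mean by over 5 SD, scaled to untreated wells per plate, cut at about 78% in these data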;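 also: cells counted after 24 h of TNF alpha exposure following the 1 h pretreatment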
VCAM1 TNFa inh: inhibitors of TNFa-induced VCAM1 expression, primary screen, imaging, HUVEC, TNFa stimulus, immunofluorescence. HUVEC TNFa-induced VCAM-1 immunofluorescence, high-content imaging. AID 802, 2007. inhibition, % at 2 µM. 95,000 compounds, 0.48% hits;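 active = inhibition above the batch mean plus 3 SD, with images confirmed as a hit by eye, cut at about 37% in these data; inconclusive = inhibition above that limit but hit not confirmed in images; inactive = inhibition not above that limit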;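 also: 0% = TNF-stimulated DMSO wells and 100% = unstimulated control wells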
An asterisk follows results filed as active; ? = inconclusive; . = no result given. A selection: hits, their analogues and other compounds. The true share with any hit is near 1.1%.

SMILES	F-actin modifier	E-sel TNF inh	HUVEC tox TNFa	VCAM1 TNFa inh
CCOc1ccc(C2=NNC(c3cccs3)=Nc3ccc(OC)cc32)cc1OCC	-20.1	-2.0	-5.9	-1.3
COc1ccc(CN2C(=O)[C@@H]3C(c4ccc(F)cc4)=NO[C@@H]3C2=O)cc1	36.5	-6.2	.	91.8*
CCOc1ccc(C)cc1-n1nc2ccccc2n1	6.6	51.2*	-38.3	11.4
Cc1nn(S(=O)(=O)c2ccccc2)c(C)c1Sc1ccc([N+](=O)[O-])cc1	45.8*	.	14.3	10.2
COc1cccc(C(=O)N/N=C/c2ccc(OC3CSC3)cc2)c1	-134.6	10.4	93.9*	.
CNC(=O)/C(C#N)=C/c1ccc(-c2ccccc2[N+](=O)[O-])o1	.	-6.9	.	.
CCOCCCNC(=O)c1ccc(CS(=O)(=O)Cc2ccc(C)cc2)o1	3.4	-5.6	-8.7	-9.9
CCc1cc(C(=O)Nc2ccccc2)cs1	.	62.7*	.	.
CCc1ccc(CC2S/C(=C(\C#N)C(C)=O)NC2=O)cc1 (configuration not stated)	14.8	50.1*	-11.3	-6.3
N/C(=N\c1nc(CSc2ccc(Cl)cc2)cc(=O)[nH]1)Nc1cccc2ccccc12	8.6	70.1*	-4.5	-4.7
Cc1cc(C)c(NC(=O)CSc2nnc(SCC(=O)Nc3c(C)cc(C)cc3C)n2N)c(C)c1	.	-26.0	-8.4	-4.5
COc1ccc(CCNC(=O)C2CCN(S(C)(=O)=O)CC2)cc1	13.9	2.5	-14.1	-3.9
COc1cc(C(=O)OCCCN=C2NS(=O)(=O)c3ccccc32)cc(OC)c1OC	.	-27.4	.	.
O=C(NCc1nnc(SCC(=O)N2CCCc3ccccc32)o1)c1ccco1	.	-24.6	.	.
COC(=O)c1cc(OC)c(OC)cc1NC(=O)c1oc2ccccc2c1C	32.2*	-6.9	-28.4	2.7
O=C(COc1ccc([N+](=O)[O-])cc1Cl)NCCc1ccccc1	.	87.7*	.	.
O=C(Oc1cc(Cl)ccc1Cl)c1ccc(N2CCOCC2)c([N+](=O)[O-])c1	.	-3.1	.	.
CC1(C)Cc2c(sc(NC(=O)C(C)(C)C)c2C#N)C(C)(C)N1	76.2*	-20.1	89.1*	-13.3
CC(C)(C)C(=O)/C(=C\c1ccc([N+](=O)[O-])cc1)n1cncn1	5.4	65.9*	-14.3	12.7
Cc1cc([N+](=O)[O-])nn1CCCC(=O)Nc1sc2c(c1C(N)=O)CCCC2	.	-4.9	.	.
CCOC(=O)c1c(-c2ccccc2)oc2cc(CN(C)C)c(O)c(CN(C)C)c12	-0.2	-7.7	-18.0	7.2
Cc1ccc(S(=O)(=O)Nc2ccc(NC(=O)Nc3ccc(F)cc3F)cc2)cc1	.	82.0*	.	.
Cc1nc2cccc(C(=O)NCc3ccccc3)c2o1	12.8	.	-32.2	-6.4
CCOC(=O)c1sc(NC(=O)CSc2nc3c(cc2C#N)CCCCCC3)c(C#N)c1C	3.9	-25.2	-16.9	-13.3
O=C(Nc1ccc(F)c(F)c1)c1ccc2c(c1)OCO2	7.2	.	-16.7	-12.6
SMILES	F-actin modifier	E-sel TNF inh	HUVEC tox TNFa	VCAM1 TNFa inh
N/C(=N\OC(=O)Cc1cccs1)c1ccc([N+](=O)[O-])cc1	.	42.6	.	.
CC(=O)c1c(C(C)=O)c(C)n(NC(=O)c2ccccc2O)c1C	75.7*	1.5	-16.2	-4.4
Cc1cc(C(=O)CN2C(=O)NC(c3ccccc3)(c3ccccc3)C2=O)c(C)n1Cc1ccco1	26.9	74.5*	4.8	0.2
Cc1ccc(NC(=O)Cn2cnc3sc(C(=O)NCCN(C)C)c(C)c3c2=O)cc1Cl	-15.0	50.2*	-1.4	9.4
CC1CC(NC(=O)C2(C)CC2(Cl)Cl)CC(C)(C)C1 (configuration not stated)	3.2	-0.8	-37.2	1.0
C=CCn1c(SCC(=O)OC)nc2sc3c(c2c1=O)CCN(C)C3	-24.1	-35.8	12.5	14.6
Cc1ccc(NS(=O)(=O)c2cc(C(=O)NCCSC3CCCCC3)ccc2C)cc1	47.9*	-11.5	-17.0	7.8
COCCn1c(SCC(=O)c2ccc3c(c2)OCCO3)nnc1C(C)C	-1.5	-10.5	-6.2	14.4
CCc1cccc(CC)c1N(COC)C(=O)Cn1ccccc1=N	78.6*	4.7	-46.7	17.1
CCn1ncc(C2=NOC(C(=O)Nc3cccc(C(C)=O)c3)C2)c1C (configuration not stated)	9.4	.	-13.9	-5.3
CCC(=O)N1CCc2cc(S(=O)(=O)Nc3ccc4c(c3)OCCO4)ccc21	-14.5	-8.5	0.4	-1.9

Screens as filed in PubChem BioAssay.
